Results taken from the supplement of paper PMC6555819.

System: VDR:RXRa (NR concentration 270 nM, RXRa partner concentration 90 nM)
Assay: PBM binding z-score (relative to random genomic background probes); higher = stronger binding; sequences stand for … in GC…GCGATTGACAGCGTAGAATGAAGG
Experimental: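 Protein-binding microarray (Agilent 4x180K custom design, double-stranded 60-nt probes: 5' GC cap, 34-nt variable region, 24-nt constant primer region; full probe sequence given). Purified or IVT nuclear receptor:RXRα heterodimers (3:1 NR:RXRα, mostly 270:90 nM) or homodimers were incubated for 1 h in PBS with 2% milk and no ligand, then detected with Alexa488 antibodies. Fluorescence from o1-orientation probes (~5 replicates averaged) was converted to z-scores against 500 random hg19 background probes. Variable regions are seed direct-repeat (DR0–DR5) sites, all their single-nucleotide variants and half-site ablations.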

Sequence	PBM binding z-score
CCTACTGGGCCACGAAAGGTAATTGATTCAGTGA	-0.34
CGTCCAAGGTCAAGCTCAGTGAAAGAGACTCGAA	4.06
ACTTACGGGTCAAGGAGGTTATAGCACGCGTATA	6.7
CAAACTAGGTCAAGAGGTCAAACTCCGCTTCCCG	6.49
CTATGTAGGGTAAGGGGGTCATTCAGTTTGAAAG	7.01
CCGAGTAGGTAACGAGGGGGCATTCAGTGCGAAT	4.19
CCGACTTGGGCAAAGGTTACCATACTCAGTACGA	0.927
CCGAGTAGGCTACGAGGGGGCATTCAGTGCGAAT	3.16
CCGAGTAGGTTACGAGAGGGCATTCAGTGCGAAT	4.33
TTATCAAGGTGAAAGGTCGTTGATGCACGCCTTG	3.29
CCGAGTAGGTTACGAGGGGGAATTCAGTGCGAAT	1.7
ACTAGAAGGCCAAGGGTCACTCAAGATTAGTCCG	3.26
CTATGTAGGTTAAGGTGGTCATTCAGTTTGAAAG	2.29
TCATATAGGTAATAAAGGTGAAAGTCGGCATCTA	1.42
CTCTGTAGGTTAAGGGGGTCATTCAGTTTGAAAG	7.66
CCGGGTAGGTTACGAGGGGGCATTCAGTGCGAAT	5.31
TCTAGCTGGTCACGGAGGTCACACACGACGGGTA	6.05
CCGACTGGGGCAAAGGTCACCATACTCAGTACGA	4.7
CTGTGTAGGTTAAGGGGGTCATTCAGTTTGAAAG	7.46
CTATGTACGTTAAGGGGGTCATTCAGTTTGAAAG	6.72

Sequence	PBM binding z-score
CCGAGTAGGTTACGAGGGGGCTTTCAGTGCGAAT	2.13
ATATGAAGGTTATCGGGTCATTCAGTTTGCGCAT	5.41
TCGAGTAGGTTACGGGGGCAGTCAGGGATGAAGA	2.8
CGTCAACGTTCAACTAAGGTAACGTAAAGCACGC	0.25
TAGCCTAGGTCCTTCAGGGGCCAGTATAGAAAGC	-0.708
CCTACTGGGCCAACAAGGTCATTGATGCCGATAA	5.56
ATTTGTAGGTTATCGGGTCATTCAGTTTGCGCAT	5.57
CGTCCAAGGTCAGTGAGGTCAGTGAATGCCGAGT	7.42
AAATGTAGGTTAAGGGTCATTCAGGTTGGTTCGC	5.82
AGTCAAAGTTCATCTAGGTAACGAAAGATATGCT	4.81
TCGAGTAGGTTACGGGGGCATTAAGGGATGAAGA	3.4
CAAACTAGGTCACCGGAAGGTCATAGTCCGCATG	5.66
GATCCAGGGTCAGCTAGAGGCCAGAGTATGGAAA	3.16
TAGCCTAGGTCATGGGCCAGTTTACCACGCGAAC	2.61
CGAACTAGGTCCAAGGACAGTGAAAGGCGACGTA	-0.332
TCTAGTTGGTCAAAGGTCTCACACTCGAAATGCG	1.42
AGTCAAAGTTCAGGACGAGATAACGTAAAGCACG	2.19
CGTCCAAGGTCAACAGGTCAGTGAAAGCGACGTG	5.16
ACTAGGAGGACAAAGGTCAGAGCTACGCCAGTGA	3.45
AGAATGGGGTTAAGATCAGGGAAACAGAATACAT	2.91
